This note sets out measurements from PubChem BioAssay (NCATS).

Inconclusive results are not listed. Values without a mark were called inactive. Activity calls are given as the source filed them. The call rests on the fitted dose curve; in most records, active means well fitted curve in the direction sought with a large enough effect; inconclusive means small, poorly fitted or top-dose-only effect, or another doubt; inactive means no such curve, though single readings can be large; an effect the other way counts as inactive or inconclusive.

One assay in a line: qHTS Assay for Identifying Gametocytocidal Compounds (AID 743244). Further: potency means the concentration at half of the fitted maximal effect.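 On max response: on the % scale 0 is the no-effect control and ±100 the full control effect; actives lower the fluorescent signal which means gametocytes are killed.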 The following applies: P. falciparum 3D7 stage III-V gametocytes, alamarBlue, 72 h; max response: hits give low values. An outline of the steps: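 A resazurin-based viability read-out was applied to mature P. falciparum gametocytes: 72 h compound treatment, then 24 h dye incubation, with falling fluorescence signalling gametocytocidal effect.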
As to `CCCc1ncc(C[n+]2ccccc2C)c(N)n1`, the max response is 8.25%.

For `CC(C)Cn1cnc2c1c(=O)n(C)c(=O)n2C`, the max response was -4.05%. On to `N[C@H](C(=O)O)[C@@H](O)c1ccc(O)c(O)c1`, for which the max response is 1.39%.

For `CNCCc1ccccn1`, the max response was -0.406%. With `CCC1NC(=O)c2cc(S(N)(=O)=O)c(Cl)cc2N1` (stereo not drawn), the max response is 5.58%. With `O=C(O)P(=O)(O)O`, the max response was 10.4%. Still for that read-out and setting: next, `CC(=O)O[C@]1(C(C)=O)CC[C@H]2[C@@H]3C=C(C)C4=CC(=O)CC[C@]4(C)[C@H]3CC[C@@]21C`: 3.72%; `C#C[C@]1(O)CC[C@H]2[C@@H]3CCC4=CC(=O)CC[C@@H]4[C@H]3CC[C@@]21CC`: 6.28%. On to `C#C[C@]1(O)CC[C@H]2[C@@H]3CCc4cc(OC)ccc4[C@H]3CC[C@@]21C`, for which the max response was -2.6%. Turning to `CN1CCc2cccc3c2[C@H]1Cc1ccc(O)c(O)c1-3`, the Potency is 3.98 µM (active). `Cc1ccc(S(=O)(=O)NC(=O)NC2CCCC2)cc1`: the max response was 3.98%. Consider `C[C@H]1[C@H]2CC[C@H]3[C@@H]4CC=C5C[C@@H](N(C)C)CC[C@]5(C)[C@H]4CC[C@]23CN1C`, for which the max response is -6.8%. For the molecule `CCN(CC)CCOC(=O)C(Cc1cccc2ccccc12)CC1CCCO1` (stereo not drawn), the max response is 7.43%. `COc1cc(O)c(C(=O)c2ccccc2)cc1S(=O)(=O)O`: the max response is -9.98%. Turning to `CCC(C(=O)OCCOCCN(CC)CC)c1ccccc1` (stereo not drawn), the max response was 6.25%.

As for `CC(=O)Nc1ccc(S(=O)(=O)Nc2ccc([N+](=O)[O-])cc2)cc1`, the max response is 3.59%. Turning to `OC(C#CCN1CCCC1)(c1ccccc1)c1ccccc1`, the max response was -3.1%. `CO[C@]12C[C@@H](COC(=O)c3cncc(Br)c3)CN(C)[C@@H]1Cc1cn(C)c3cccc2c13`: the max response was 10.7%. As for `CN1CCN(c2cc3c(cc2F)c(=O)c(C(=O)O)cn3-c2ccc(F)cc2)CC1`, the max response is -4.31%.

Another assay in a line: qHTS assay for measurement of the activity of small molecule inhibitors on Zika virus induced Caspase-3 activity in human iPSC derived neural progenitor cells (hNPCs) (AID 1224857). Further: % of control where 0% means no effect; nearly all actives have a fitted effect of over 65% in size. The following applies: hNPCs ZIKV-induced caspase-3/7, Caspase-Glo luminescence, 6 h; series mostly up to 45.7 µM; activity change, negative = inhibition: at the top concentration. Summed up: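 Quantitative HTS format: human iPSC neural progenitors, 1 h compound pretreatment, ZIKV 2 FFU/cell for 6 h at 37 C. Percent inhibition derived from luminescent caspase-3/7 signal between uninfected and infected controls.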
With `CCN(CC)CCOC(=O)C1(c2ccccc2)CCCC1`, the “activity change, negative = inhibition” value was -5.93%. Regarding `O=C1C(O)=C(O)C(=O)C(O)=C1O`, the “activity change, negative = inhibition” value is -6.56%. On to `CC(=O)N[C@@H](CCC(=O)O)C(=O)O`, for which the “activity change, negative = inhibition” value was -6.47%. Turning to `CCc1oc2ccccc2c1C(=O)c1cc(I)c(O)c(I)c1`, the “activity change, negative = inhibition” value is -12.1%. Regarding `CN1CCN(C2=Nc3ccccc3Sc3ccc(Cl)cc32)CC1`, the “activity change, negative = inhibition” value was -8.23%. `CC1=C(C(=O)O)N2C(=O)[C@@H](NC(=O)[C@H](N)c3ccccc3)[C@H]2SC1`: the “activity change, negative = inhibition” value was -4.28%. On the same count and under the same terms, next, `COc1ccc(CN(CCN(C)C)c2ncccn2)cc1`: 7.14%. Turning to `CC(C)(C)NC[C@H](O)COc1cccc2c1CCCC2=O`, the “activity change, negative = inhibition” value is -8.09%.

For the molecule `CC(C)=CCOc1ccc(/C=C/C(=O)c2ccc(OCC=C(C)C)cc2OCC(=O)O)cc1`, the “activity change, negative = inhibition” value is -0.513%.

Consider `NCc1ccccc1Sc1ccccc1CO`, for which the “activity change, negative = inhibition” value was -2.48%.

With `CCOC(=O)c1ccc(N)cc1`, the “activity change, negative = inhibition” value was -15.9%.

Consider `CC(=O)OCC(=O)[C@H]1CC[C@H]2[C@@H]3CCC4=CC(=O)CC[C@]4(C)[C@H]3CC[C@]12C`, for which the “activity change, negative = inhibition” value is 12.8%.

As for `N/C(=N\N=C\c1ccc(Cl)cc1)N/N=C/c1ccc(Cl)cc1`, the “activity change, negative = inhibition” value was -1.91%. Consider `Nc1ccc(S(=O)(=O)NCc2ccccc2)cc1`, for which the “activity change, negative = inhibition” value was 27%. Regarding `O=C1[C@H](CC[C@H](O)c2ccc(F)cc2)[C@@H](c2ccc(O)cc2)N1c1ccc(F)cc1`, the “activity change, negative = inhibition” value is -9.1%. Same read-out and setting: next, `COc1cc(C(=O)NCc2ccc(OCCN(C)C)cc2)cc(OC)c1OC`: -5.32%; `CCCc1ncc(C[n+]2ccccc2C)c(N)n1`: -9.56%.

With `CC(C)Cn1cnc2c1c(=O)n(C)c(=O)n2C`, the “activity change, negative = inhibition” value is -12%. On the same count and under the same terms, next, `N[C@H](C(=O)O)[C@@H](O)c1ccc(O)c(O)c1`: 18.9%; `CNCCc1ccccn1`: 2.06%. For `CCC1NC(=O)c2cc(S(N)(=O)=O)c(Cl)cc2N1` (stereo not drawn), the “activity change, negative = inhibition” value is 3.09%.

For the molecule `O=C(O)P(=O)(O)O`, the “activity change, negative = inhibition” value is -0.0739%. The same measure, in the same setting: next, `CC(=O)O[C@]1(C(C)=O)CC[C@H]2[C@@H]3C=C(C)C4=CC(=O)CC[C@]4(C)[C@H]3CC[C@@]21C`: 19.5%. On the same count and under the same terms, next, `C#C[C@]1(O)CC[C@H]2[C@@H]3CCC4=CC(=O)CC[C@@H]4[C@H]3CC[C@@]21CC`: -21.7%; `C#C[C@]1(O)CC[C@H]2[C@@H]3CCc4cc(OC)ccc4[C@H]3CC[C@@]21C`: -3.09%. Still for that read-out and setting: next, `CN1CCc2cccc3c2[C@H]1Cc1ccc(O)c(O)c1-3`: -28%; `Cc1ccc(S(=O)(=O)NC(=O)NC2CCCC2)cc1`: 13.1%; `C[C@H]1[C@H]2CC[C@H]3[C@@H]4CC=C5C[C@@H](N(C)C)CC[C@]5(C)[C@H]4CC[C@]23CN1C`: -6.73%.

For `CCN(CC)CCOC(=O)C(Cc1cccc2ccccc12)CC1CCCO1` (stereo not drawn), the “activity change, negative = inhibition” value is 6.9%.
